# In PubChem BioAssay AID588855 (National Center for Advancing Translational Sciences (NCATS), 2011):
# “And” between values parts separate entries of the source, which are not always exact repeats. Equal values may be shown once. About 5,000 (1.2%) of roughly 410,000 compounds were called active. About 13% were inconclusive and are not listed. Calls come from the whole dose curve; as a rule, active = well fitted inhibition curve with a large enough effect; inconclusive = small, poorly fitted or top-dose-only effect; inactive = no such curve, though single readings can be large or run the other way. Shown is part of a subset that was picked to be rich in actives.
# Assay: qHTS for Inhibitors of TGF-b; note: nearly all actives have a fitted effect of over 65% in size
# Conditions: HepG2 CAGA-GFP TGF-b/SMAD3 reporter, GFP fluorescence, 18 h, TGF-beta stimulated, 500 pg/mL final; series mostly up to 46.1 µM; activity, negative = inhibition: at the top concentration
# Procedure, shortened: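 GFP signal (ex488/em500-530) from TGF-beta-stimulated HEPG2 CAGA-GFP cells, 500 pg/mL final, 18 h at 37 degrees C in DMEM plus 1% FBS, normalized to unstimulated and DMSO-stimulated controls.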
# % is set by controls: 0 for no effect and ±100 for the full control effect; potency is the fitted concentration of half-maximal effect.
Structure (SMILES),"activity, negative = inhibition",Potency
Cc1onc(-c2c(F)cccc2Cl)c1C(=O)Nc1cccc(S(=O)(=O)N2CCCCC2)c1,5.34% (inactive),–
Cc1ccc(C)c(N2CCN(C(=O)CCc3c(C)nc4c(c3C)c(=O)n(C)c(=O)n4C)CC2)c1,-24.3% (inactive),–
Cc1nc2c(OCc3ccc(Cl)cc3Cl)cccn2c1N(C)CC1CC1,–,11.2 µM (active)
COc1ccc(NC(=O)C2CCCN(S(=O)(=O)c3c(C)[nH]c(=O)[nH]c3=O)C2)c(OC)c1 (stereo unspecified),-24.4% (inactive),–
CC(=O)c1cccc(NC(=S)N2CCCC2)c1,1.35% (inactive),–
COc1cc(/C=C/C(=O)N2CCc3ccccc3C2)cc(OC)c1OC,14.2% (inactive),–
CCCNC(=O)C1CCN(c2nc3ccc(C)cc3[nH]2)CC1,-3.16% (inactive),–
CNC(=O)c1csc(-c2ccccc2)n1,7.68% (inactive),–
CCNS(=O)(=O)c1ccc(NC(=O)Nc2cccc(C(F)(F)F)c2)cc1,–,12.6 µM (active)
CC(=O)Nc1cc(C(=O)NCc2ccc(F)cc2Cl)ccc1Sc1ccc(Cl)cc1,0% (inactive),–
CC1CC(C)CN(C/C=C/c2ccccc2[N+](=O)[O-])C1 (stereo unspecified),-22.1% (inactive),–
O=C(CCSCc1cccc(F)c1)NCc1ccccc1,-6.59% (inactive),–
CCOc1ccc(C2C(C(=O)Nc3ccc(Cl)cc3)=C(C)Nc3nc(C(F)(F)F)nn32)cc1 (stereo unspecified),-20.7% (inactive),–
Cc1ccn2c(Nc3ccc4c(c3)OCCO4)c(-c3ccc(C)s3)nc2c1,23.7% (inactive),–
Cc1cccc(N2C(=O)N3[C@H](c4ccc(F)cc4)[C@@H]4C(=O)N(C5CCCCC5)C(=O)[C@@H]4[C@]3(Cc3ccccc3)C2=O)c1,17.6% (inactive),–
Cc1c(CCO)sc[n+]1CC(=O)c1ccc2ccccc2c1,-5.47% (inactive),–
COc1ccccc1CSc1ncc(-c2ccc([N+](=O)[O-])cc2)[nH]1,–,12.6 µM (active)
COc1ccc(-c2cn3nc(N4CCC(C(=O)Nc5cccc(C)c5C)CC4)sc3n2)cc1,0% (inactive),–
CNCCCOc1cc2nc(N3CCCN(C)CC3)nc(NC3CCN(C)CC3)c2cc1OC,22% (inactive),–
COc1ccc(Cn2c(C(=O)O)c(CNCc3cccc(OC)c3)c3ccc(C)cc32)cc1,24.5% (inactive),–
CCCCN1CC(c2nc3ccccc3n2CCCCOc2ccc(C)cc2C)CC1=O (stereo unspecified),–,11.2 µM (active)

Structure (SMILES),"activity, negative = inhibition",Potency
Cc1nc(SCC(=O)Nc2ccc(C(=O)O)cc2)n[nH]1,-24.3% (inactive),–
CCOC(=O)c1ccc(NC(=O)c2nc(SCc3ccc(F)cc3)ncc2Cl)cc1,-12.1% (inactive),–
CCc1nn(CCCC(=O)NCc2ccccc2OC)c(=O)c2cc3occc3n12,-7.43% (inactive),–
CCOc1ccccc1NC(=O)Cn1c(=O)n(Cc2ccccc2)c(=O)c2c(C)c(C(=O)N(C)C)sc21,-4.55% (inactive),–
Cc1ccc(NC(=O)NNC(=O)c2sccc2-n2cccc2)cc1,19.4% (inactive),–
O=C1[C@H]2[C@@H](c3ccc(Cl)cc3)N3C(=O)N(c4cccc(F)c4)C(=O)[C@@]3(Cc3ccccc3)[C@H]2C(=O)N1C1CCCCC1,-18.1% (inactive),–
Brc1ccc(C2=CC(c3ccco3)n3ncnc3N2)cc1 (stereo unspecified),64.9% (inactive),–
Cc1ccc2nc(COc3ccccc3NC(=O)Nc3ccc(F)c(Cl)c3)cc(=O)n2c1,-6.3% (inactive),–
Cc1nc2c(OCc3cccc(Cl)c3)cccn2c1N(C)CC1CC1,-16.2% (inactive),–
CNC(=O)COc1ccc(S(=O)(=O)Nc2ccccc2)cc1,3.64% (inactive),–
Cc1ccc(NC(=O)Nc2nnc(-c3ccncc3)s2)cc1,–,11.2 µM (active)
O=[N+]([O-])c1ccccc1S(=O)(=O)Nc1cccc2cccnc12,–,1.26 µM (active) and 6.31 µM (active)
COc1ccc(CN2CCC(=O)c3ccccc3S2(=O)=O)cc1,-1.44% (inactive),–
Cc1onc(NC(=O)c2ccc([N+](=O)[O-])o2)c1Br,–,11.2 µM (active)
COc1ccc(OCCCn2c(C)nc3cc(C)c(C)cc32)cc1,–,inactive
O=S(=O)(c1cccc(C(F)(F)F)c1)N1CCN(c2nc(-c3cccs3)nc3ccccc23)CC1,1.02% (inactive),–
Cc1ccc(-c2cn3c(n2)sc2cc(C(=O)NCCCc4ccccc4)ccc23)cc1,19.4% (inactive),–
COc1ccc(NC(=O)CN2C(=O)NC(C)(c3ccccc3)C2=O)cn1 (stereo unspecified),4.02% (inactive),–
Cc1ccc(CCNC(=O)c2nnc(Cc3cccc(F)c3)o2)cc1,-9.99% (inactive),–
CCc1ccc(NC(=O)CCS(=O)(=O)c2cc3c(cc2Cl)NC(=O)CO3)cc1,5.48% (inactive),–
